# PubChem BioAssay AID720706 (Broad Institute, 2013)
# About 5,500 (1.6%) of roughly 350,000 compounds were called active.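 How the source made its calls: active means significant combined selectivity score with lowered wild-type GFP, culture density cut under 30%, mutant RFP and density less affected; inactive means any of these conditions unmet.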 Only a selection was taken, and actives are over-represented in it overall.
# Test: reduced GFP signal of wild-type E. coli, primary screen, bacterial rRNA inhibitor project, GFP/RFP fluorescence, OD600, single point (AID 720706)
# Conditions: E. coli WT GFP vs humanized-ribosome RFP mutants, 24 h; GFP signal change (wild-type ribosome): stronger effect = lower value, DMSO median 0, no signal -100; OD600 change: measured here: OD600 growth, DMSO median 0, no signal -100; RFP signal change: measured here: RFP humanized mutant strains, DMSO median 0, no signal -100, concentration not given here
SMILES,GFP signal change (wild-type ribosome),OD600 change [%],RFP signal change [%]
O=C(C1CCC1)N1CC2(C1)[C@H](c1ccccc1)[C@H](CO)N2Cc1nccs1,2.78% (inactive),3.6,-2.04
CC(C)NC(=O)Nc1ccc2c(c1)C(=O)N([C@H](C)CO)C[C@@H](C)[C@H](CN(C)S(C)(=O)=O)O2,0.569% (inactive),1.03,-2.66
C[C@@H]1CN([C@H](C)CO)S(=O)(=O)c2ccc(C#CC3CC3)cc2O[C@H]1CN(C)C(=O)C1CCCCC1,-17.1% (inactive),-48,15.7
C[C@@H]1CN([C@@H](C)CO)C(=O)c2cc(NS(=O)(=O)c3cn(C)cn3)ccc2O[C@@H]1CN(C)Cc1ccc(C(=O)Nc2ccccc2N)cc1,5.78% (inactive),6.33,3.25
C[C@@H]1CN([C@@H](C)CO)C(=O)c2cc(-c3ccc(F)cc3)cnc2O[C@H]1CN(C)C(=O)c1ccncc1,5.96% (inactive),18.3,-6.6
CN1CCN(c2ccc(NC(=O)c3ccc4c(c3)OCCO4)cc2Cl)CC1,3.42% (inactive),2.75,-7.15
Cc1ccc(S(=O)(=O)N2CCN(c3ccccc3)CC2)cc1C,-16.3% (inactive),-15.2,-8.46
CNC[C@H]1OCCCC[C@@H](C)Oc2ccc(NS(=O)(=O)c3ccc(F)cc3)cc2C(=O)N([C@H](C)CO)C[C@H]1C,2.84% (inactive),7.37,-0.102
O=C(/C=C/c1ccc(Cl)c([N+](=O)[O-])c1)c1ccc(O)cc1,-26.1% (active),-2.69,9.14
N#Cc1ccc(-c2ccc([C@H]3[C@H](CO)N4C(=O)CN(C(=O)Cc5ccccc5)C[C@@H]34)cc2)cc1,-1.02% (inactive),-2.88,-0.285
O=C(COc1ccc(Cl)cc1)NC(=S)Nc1ccccc1N1CCOCC1,-9.68% (inactive),-9.44,-2.65
O=[N+]([O-])c1cccc(/C=N/Nc2ncc(Br)cn2)c1,14.8% (inactive),23.4,1.61
CCOc1ccc2sc(NS(=O)(=O)c3ccc(N)cc3)nc2c1,-24.1% (active),-5.58,-5
CCCS(=O)(=O)N1CCC(CCOc2ccccc2)(C(=O)OCC)CC1,-17.9% (inactive),-32.1,-4.54
CC(C)(C)[S@](=O)N1Cc2cc(C(=O)N[C@@H]3CCN(Cc4ccccc4)C3)nc(-c3cccc(-c4ccncc4)c3)c2[C@@H]1CCO,1.13% (inactive),9.43,-4.39
O=C(NNC(=S)NC1CC2CCC1C2)c1ccc(Cl)cc1 (stereo unspecified),-24.6% (active),-6.95,-4.4

SMILES,GFP signal change (wild-type ribosome),OD600 change [%],RFP signal change [%]
O=C(N[C@@H]1C=C[C@H](CC(=O)N2CCOCC2)O[C@H]1CO)c1ccccn1,4.32% (inactive),4.06,0.272
CO[C@H]1CN(C)C(=O)c2cc(NC(=O)c3cnccn3)ccc2OC[C@H](C)N(C(=O)C2CC2)C[C@H]1C,1% (inactive),-0.758,-0.83
COCCNC(=O)C[C@@H]1C[C@@H]2c3cc(NS(=O)(=O)c4ccccc4)ccc3O[C@@H]2[C@H](CO)O1,1.27% (inactive),4,-0.545
COc1cc(/C=C/C(=O)N2CCc3ccccc3C2)cc(OC)c1OC,-21.8% (active),-16.9,0.83
CS(=O)(=O)N(CC(=O)N1CCc2ccccc2C1)c1ccc(Br)cc1,-22.4% (active),-11,0.676
Cc1onc(-c2ccccc2Cl)c1C(=O)OCc1nnc(-c2ccccc2)o1,-1.78% (inactive),-40.3,-4.01
O=C(NCC1CC1)[C@@H]1[C@@H](CO)[C@@H]2Cn3c(ccc(-c4ccncc4)c3=O)[C@H]1N2Cc1nccs1,2.96% (inactive),4.86,-1.83
CC(C)NC(=O)N(C)C[C@H]1OCCCC[C@H](C)Oc2ccc(NC(=O)CCCN(C)C)cc2C(=O)N([C@@H](C)CO)C[C@H]1C,3.73% (inactive),6.52,-0.182
CCC(C)(C)NC(=O)/C=C/c1cc(OC)c(OC)c(S(=O)(=O)N2CCc3ccccc32)c1,25% (inactive),13.4,-10.2
Cc1ccc(S(=O)(=O)N(C)CC(=O)OCC(=O)N2CC(=O)Nc3ccccc32)cc1,2.71% (inactive),-0.97,0.17
CC(=O)Nc1ccc(CNc2nc(NCCN(C)C)nc3cc(-c4ccccc4)sc23)cc1,-20.5% (active),-5.3,1.68
O=C(Cc1ccc(Cl)cc1)c1ccccc1,3.35% (inactive),2.91,-5.05
CCN(CC)CCNC(=O)c1ccc(NC(=O)c2c(F)cccc2Cl)cc1,7.17% (inactive),-3.78,-0.531
Cc1noc(C)c1COc1ccc(C(=O)NCCOc2ccccc2)cc1,-5.24% (inactive),-2.29,-0.784
COc1ccc(CCNC(=O)COC(=O)/C=C/c2cccs2)cc1OC,-13.7% (inactive),-0.226,6.24
CNC(=O)C[C@H]1CC[C@H]2[C@H](COc3ccc(NC(=O)Nc4ccc(F)cc4)cc3C(=O)N2C)O1,1.92% (inactive),1.94,-3.24
